According to PubChem BioAssay (Tox21):
Records with an inconclusive call do not appear. Unmarked numbers belong to inactive results. Activity calls are given as the source filed them. Calls come from the whole dose curve.

Experiment: qHTS assay for small molecules that induce genotoxicity in human embryonic kidney cells expressing luciferase-tagged ATAD5 - cell viability (AID 651634); note: nearly all actives have a fitted effect of over 25% in size
Settings: HEK293T ATAD5-luc cells viability, CellTiter-Fluor, 15.5 h; series mostly up to 83.3 µM; activity, negative = cytotoxicity: at the top concentration
Excerpt: National Center for Advancing Translational Sciences [NCATS]
NIH Chemical Genomics Center [NCGC]
U.S. Environmental Protection Agency [EPA]
National Institutes of Environmental Health Sciences [NIEHS]
National Toxicology Program [NTP]
U.S. Food and Drug Administration [FDA]
Enhanced Level of Genome Instability Gene 1 (ELG1; human ATAD5) protein levels increase in response to various types of DNA damage. Using a luciferase reporter-gene tagged with ElG1, a cell-based assay [developed by Kyungjae Myung, NHGRI, NIH] was used to measure the induction of ATAD5 in human embryonic kidney cells (HEK293T). So, increase in luciferase activity can be used to identify the compounds that cause genetic stress. In addition to genotoxicity, these cells were also used to test for cytotoxicity by measuring the protease activity within live cells.
Tox21 Assay Protocol Summary:
For cytotoxicity screening, 2,000 cells in 5 uL/well were dispensed into white, solid-bottom 1536-well plates using a Multidrop Combi (Thermo Scientific) dispenser. Following transfer of 23 nL compound or DMSO vehicle by a pin tool, the plates were incubated 15.5 hr at 37C and 5% CO2. 1 ul CellTiter-Fluor reagent (Promega, Madison, WI) was then added to each plate and following 30 min incubation at 37C, fluorescence intensity was quantified on a ViewLux CCD-based plate reader.
% is set by controls: 0 for no effect and ±100 for the full control effect; potency is the fitted concentration of half-maximal effect.

Row | SMILES | activity, negative = cytotoxicity | Potency
1 | NC(=O)Nc1nc2ccccc2[nH]1 | 2.77% | 
2 | CC(C)(C)CC(C)(C)N | 10.2% | 
3 | OC[C@H]1O[C@@H]2O[C@H]3[C@H](O)[C@@H](O)[C@@H](O[C@H]4[C@H](O)[C@@H](O)[C@@H](O[C@H]5[C@H](O)[C@@H](O)[C@@H](O[C@H]6[C@H](O)[C@@H](O)[C@@H](O[C@H]7[C@H](O)[C@@H](O)[C@@H](O[C@H]8[C@H](O)[C@@H](O)[C@@H](O[C@H]9[C@H](O)[C@@H](O)[C@@H](O[C@H]1[C@H](O)[C@H]2O)O[C@@H]9CO)O[C@@H]8CO)O[C@@H]7CO)O[C@@H]6CO)O[C@@H]5CO)O[C@@H]4CO)O[C@@H]3CO | 22.6% [at 39.1 µM] | 
4 | O=C(O)/C=C/c1ccc(Cn2ccnc2)cc1 | -12% [at 39.1 µM] | 
5 | CCN1CCCC(OC(=O)C(c2ccccc2)c2ccccc2)C1 (stereo not given) | 27.1% [at 39.1 µM] | 
6 | C=CCOCC(O)CS(=O)(=O)O (stereo not given) | 11.2% [at 95.3 µM] | 
7 | COC(=O)c1ccc(C(=O)OC)c(C(=O)OC)c1 | -8.94% | 
8 | CCn1cc(C(=O)O)c(=O)c2cc(F)c(N3CCN(C)CC3)cc21 | -11.4% | 
9 | COC(=O)C1=C(C)NC(C)=C(C(=O)OCC(C)=O)C1c1ccccc1[N+](=O)[O-] (stereo not given) |  | 23.7 µM (active)
10 | CC(=O)O[C@H](CC(=O)[O-])C[N+](C)(C)C | 9.41% | 
11 | C=C(C)[C@@H]1CCC2=CC(=O)C[C@@H](C)[C@]2(C)C1 | 2.38% | 
12 | CC(C=O)Cc1ccc(C(C)C)cc1 (stereo not given) | -5.85% | 
13 | OCC(O)[C@@H](O)[C@H](O)[C@H](O)CO[C@H]1O[C@H](CO)[C@@H](O)[C@H](O)[C@H]1O (stereo not given in full) | 16.8% | 
14 | Nc1nc2c(ncn2CCC(CO)CO)c(=O)[nH]1 | 21% | 
15 | O=C(O)c1ccccc1S | 6.68% | 
16 | COc1cccc(OC)c1 | 9.33% | 
17 | O=C(O)c1cccc(C(=O)O)n1 | 12% | 
18 | C=C(C)[C@H]1CC=C(C)CC1 | -6.79% | 
19 | C1C2OC2C2C1C1CC2C2OC12 (stereo not given) | 1.93% [at 95.3 µM] | 
20 | O=Cc1ccccc1[N+](=O)[O-] | -5.33% | 

Row | SMILES | activity, negative = cytotoxicity | Potency
21 | CCCc1ccccc1O | 18.5% | 
22 | CC(C)=CCC/C(C)=C/C(=O)O | 9.63% | 
23 | Cc1cc(C)c(NC(=O)CN(CC(=O)O)CC(=O)O)c(C)c1Br | 15.5% | 
24 | CCCCCCCCCCCl | 11.6% [at 95.3 µM] | 
25 | O=C(O)CCNC(=O)c1ccc(N=Nc2ccc(O)c(C(=O)O)c2)cc1 | -7.06% | 
26 | CCc1cc(S(=O)(=O)O)c2cc(C(C)C)cccc1-2 | 9.1% | 
27 | NS(=O)(=O)c1cc2c(cc1Cl)NC(CSCc1ccccc1)=NS2(=O)=O | 16.6% [at 39.1 µM] | 
28 | CC(=O)CCc1ccc(O)cc1 | 12.6% | 
29 | OC/C=C/c1ccccc1 |  | inactive
30 | C=CCn1c(=O)n([C@@H]2O[C@H](CO)[C@@H](O)[C@H]2O)c2nc(N)[nH]c(=O)c21 | 14% | 
31 | CCC(C)(C)C1CCC(OC)CC1 (stereo not given) | 17.5% | 
32 | O=C(O)C(O)[C@H](O)[C@@H](O)[C@H](O)[C@H](O)CO (stereo not given in full) | 13.5% [at 95.3 µM] | 
33 | C=CCSCC1Nc2cc(Cl)c(S(N)(=O)=O)cc2S(=O)(=O)N1 (stereo not given) | 4.64% | 
34 | CCCCNc1ccccc1 | 25.6% | 
35 | O=[N+]([O-])c1ccc(CCO)cc1 | 12.2% | 
36 | CCCC(C)CO (stereo not given) | -4.59% | 
37 | C=C(C)C(=O)OCCCCCCCCCCCCCCCCCC | 10.7% [at 39.1 µM] | 
38 | Cc1c(C)n(CCN(C)C)c2ccc(C(=O)OCCN(C)C)cc12 | -11.2% | 
39 | CCCCCCCCCCCCCCCCCCOCC(O)CO (stereo not given) | -0.718% | 
40 | C1=C\CC/C=C\CC/C=C\CC/1 | -8.28% | 
